Data taken from PubChem BioAssay AID1508622 (National Center for Advancing Translational Sciences (NCATS), 2021).
Calls of active or inactive are those of the source. A call without a number means that no potency is given here. Calls follow the shape of the dose curve; as a rule, active = well fitted activation curve with a large enough effect; inconclusive = small, poorly fitted or top-dose-only effect; inactive = no such curve, though single readings can be large or run the other way.

Test: Confirmatory qHTS for Identification of Small Molecule Activators of Huntingtin-Antisense Promoter Activity
Procedure, shortened: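 Activity normalized between vehicle control (0%) and zero RLU (-100%) from firefly luminescence (Dual-Glo). Compounds, up to 57.5 uM final, incubated 24 h at 37C on HEK293 reporter cells plated 24 h earlier.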
Potency is read from the fitted curve at half-maximal effect.

Compound	Potency
Cc1ccc(CNC(=O)c2c(Nc3c(C)cccc3C)sc(C(=O)c3ccccc3)c2N)cc1	inactive
COc1cc(NC(=O)Cn2c(=O)oc3cc(S(=O)(=O)N4CCCCCC4)ccc32)cc(OC)c1	inactive
COC[C@H](NC(=O)c1cnc(C)s1)C(=O)N[C@@H](COC)C(=O)N[C@@H](Cc1ccccc1)C(=O)[C@@]1(C)CO1	inactive
CSc1cccc(NC(=O)C2CCN(S(=O)(=O)c3ccc4[nH]c5c(c4c3)CCCCC5)CC2)c1	inactive
COc1ccc(C(=O)CN2CCN(S(=O)(=O)c3ccc(C(C)C)cc3)CC2)cc1	inactive
N#CCNC(=O)c1ccc(-c2ccnc(Nc3ccc(N4CCOCC4)cc3)n2)cc1	inactive
COc1cc2ccccc2cc1C(=O)N1CCN(c2nc3ccc(F)cc3s2)CC1	inactive
COc1ccc(-n2c(/C=C/c3cccc4ccccc34)nc3ccccc3c2=O)cc1Cl	inactive
Cc1ccc(CN2CCCn3nc(C(=O)NCc4ccc(OC(C)C)cc4)cc3C2=O)cc1	inactive
CCOc1ccccc1CNC(=O)C(CC)n1nc(C)c2c(C)n(-c3ccccc3)nc2c1=O (stereo not given)	inactive
Cc1ccccc1C(=O)NCc1ccc2c(c1)CCN2C(=O)c1ccccc1	inactive
CCCC(=O)Nc1nnc(SCc2cc(=O)c3ccc(C)cc3[nH]2)s1	inactive
Cc1ccc(Cl)cc1N1CCN(CCCNC(=O)C2COc3ccccc3C2)CC1 (stereo not given)	inactive
CCOc1ccc(CCNC(=O)c2cc3n(n2)CCCN(Cc2ccc(C)cc2)C3=O)cc1OCC	inactive
COc1ccc(CNC(=O)c2c(Nc3ccccc3C)sc(C(=O)c3ccccc3)c2N)cc1	inactive
COc1ccc(CNC(=O)Nc2ccc3c(c2)N(C)C(=O)c2ccccc2S3)cc1OC	inactive
COc1cccc(C(=O)N2c3cc(C)ccc3C(C)(c3ccccc3)CC2(C)C)c1 (stereo not given)	inactive
CCOCc1cc(CN2CCN(c3ccccc3OC)CC2)c(O)c2ncccc12	inactive

Compound	Potency
CCCN(c1ccccc1CC)S(=O)(=O)c1ccc2c(c1)CC(C)N2C(=O)C1CC1 (stereo not given)	inactive
O=C(Nc1ccc(F)cc1F)N1CCN(c2ccc(Cl)c(Cl)c2)CC1	inactive
COc1ccc(NC(=O)Cc2csc(COc3cccc(C)c3)n2)cc1OC	inactive
CCCc1cc(N2CCN(c3cccc(C)c3C)CC2)n2cnnc2n1	inactive
Cc1ccc(C)c(NC(=O)Cn2c(=O)oc3cc(S(=O)(=O)NCc4ccccc4)ccc32)c1	inactive
CCc1nnc2n1N(C(C)=O)C(c1ccc(C(C)(C)C)cc1)=C(C(C)=O)S2	inactive
CCOC(=O)c1ccc(N2C(=O)c3[nH]nc(-c4ccc(OCC)cc4)c3C2c2cccs2)cc1 (stereo not given)	inactive
CCc1ccc(NC(=O)Nc2cn(C)c(=O)c3ccccc23)cc1	inactive
O=C(Nc1ccc2c(c1)CCCN2C(=O)c1cccs1)c1cccc(C(F)(F)F)c1	inactive
CC1=C(C(=O)OC2CCCC2)C(c2ccccc2Cl)CC(=O)N1 (stereo not given)	inactive
CN(C)Cc1c(C(=O)NCCOc2ccc(C(=O)NO)cc2)oc2ccccc12	7.57 µM (active)
CCOc1ccc(CNC(=O)C2CCN(c3nnc(-n4c(C)ccc4C)s3)CC2)cc1	inactive
CCS(=O)(=O)NCCc1sc2nc(-c3ccc(OC)cc3)nn2c1C	inactive
COc1ccc(C(=O)NCCSc2c(C)[nH]c3ccccc23)cc1	inactive
CCCCOc1ccc(CNC(=O)c2ccc(NC(=O)N3CCSc4ncccc43)cc2)cc1	inactive
CC(C)c1ccc(NC(=O)c2ccc(F)c(S(=O)(=O)N3CCc4ccccc4C3)c2)cc1	inactive
CCN(Cc1ccccc1)C(=O)c1cc(-c2ccccc2)n[nH]1	0.953 µM (active)
